Source: PubChem
Only some compounds are listed: those with a hit (about 1.3% of all), similar ones and a draw of the others.
gsp antag: qHTS for Antagonists of gsp, the Etiologic Mutation Responsible for Fibrous Dysplasia/McCune-Albright Syndrome: qHTS; gsp-mutant cells, cAMP HTRF, 30 min; Potency, µM (series often up to 76.9 µM), without a hit: at the top dose activity change, negative = inhibition, actives largely listed as inhibitors; 340,000 compounds, 0.4% hits; calls by dose curve; cell line not stated here;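 also: intracellular cAMP measured with PDE inhibitor Ro 20-1724 present during compound exposure; potency is read from the fitted curve at half-maximal effect; % is scaled to controls: 0 for no effect and ±100 for the full control effect; nearly all actives have a fitted effect of over 65% in size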
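G418-selected cells were plated in DMEM/10% FBS for 16-24 h at 37C, then treated with compounds plus the PDE inhibitor […] (300 uM solution added) for 30 min at 37C. Intracellular cAMP was measured by HTRF after 30 min lysis at room temperature.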
Akt phos inh: HTS Assay for Inhibitors of Akt Phophorylation: Primary Screen | Neuro2A IGF-stimulated pAkt S473 HTRF, 20 min; active compounds read low | 360,000 compounds, 0.32% hits | activity change, % for hits at 50 µM; in the data active = activity change below about -80%; inconclusive = mostly about -51% to -80%; also: % is scaled to controls: 0 for no effect and ±100 for the full control effect
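Single-point screen (50 µM final compound) in Neuro2A cells stimulated 20 min with 6 nM IGF at 37 deg C. After lysis, Ser473-phosphorylated Akt read by HTRF (ex 330 nm, em 615/665 nm) as the 665/615 ratio.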
RXFP1 antag: qHTS Assay for Antagonists of the Relaxin Receptor RXFP1; activity change, negative = inhibition, % at 57.5 µM; 350,000 compounds, 0.59% hits; AID 1259400, 2018; Relaxin receptor 1 (Homo sapiens), Q9HBX9; HEK293-RXFP1, relaxin-stimulated cAMP HTRF, 30 min; active compounds read low;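 active = activity change of -60% or lower, but not beyond a set lower limit; inconclusive = change between -60% and -40%, or beyond the set limit; inactive = change above -40%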; also: % is scaled to controls: 0 for no effect and ±100 for the full control effect
Target sequence (Q9HBX9 whole entry, looked up): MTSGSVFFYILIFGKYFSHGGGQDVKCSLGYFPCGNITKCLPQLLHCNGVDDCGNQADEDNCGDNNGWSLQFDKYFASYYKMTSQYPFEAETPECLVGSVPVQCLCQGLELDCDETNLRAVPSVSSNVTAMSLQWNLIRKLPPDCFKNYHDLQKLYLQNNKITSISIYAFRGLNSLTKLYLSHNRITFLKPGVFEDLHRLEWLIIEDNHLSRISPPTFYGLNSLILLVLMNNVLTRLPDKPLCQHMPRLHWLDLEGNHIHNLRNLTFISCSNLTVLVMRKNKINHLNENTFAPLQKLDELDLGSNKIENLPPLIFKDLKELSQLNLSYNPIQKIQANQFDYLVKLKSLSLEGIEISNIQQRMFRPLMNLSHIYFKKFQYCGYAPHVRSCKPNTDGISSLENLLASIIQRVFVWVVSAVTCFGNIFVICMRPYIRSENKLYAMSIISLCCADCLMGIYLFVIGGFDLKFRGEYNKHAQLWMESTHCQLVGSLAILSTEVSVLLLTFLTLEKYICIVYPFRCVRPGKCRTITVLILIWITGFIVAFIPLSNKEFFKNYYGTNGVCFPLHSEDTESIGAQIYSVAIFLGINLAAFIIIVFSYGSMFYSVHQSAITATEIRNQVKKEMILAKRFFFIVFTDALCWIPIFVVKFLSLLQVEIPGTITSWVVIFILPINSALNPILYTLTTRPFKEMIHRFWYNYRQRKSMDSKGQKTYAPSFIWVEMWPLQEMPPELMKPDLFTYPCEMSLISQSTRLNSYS
RXFP1 agonist: qHTS Assay for Agonists of the Relaxin Receptor RXFP1. Potency, µM (top dose mostly 57.5 µM), for the others: at the top dose activation, most hits filed as activators. 370,000 compounds, 0.3% hits. HEK293T-RXFP1 cAMP TR-FRET, 30 min; response scale: percent of porcine relaxin response, buffer zero. AID 2676, 2010. Relaxin receptor 1 (Homo sapiens), Q9HBX9; active = well fitted activation curve with a large enough effect; inconclusive = small, poorly fitted or top-dose-only effect; also: potency is read from the fitted curve at half-maximal effect; % is scaled to controls: 0 for no effect and ±100 for the full control effect; nearly all actives have a fitted effect of over 60% in size
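HEK293 cells stably expressing RXFP1, treated 30 min at 37C with compounds plus PDE4 inhibitor Ro 20174; cAMP measured by HTRF TR-FRET. Normalized to buffer and 29 nM porcine relaxin; EC50 by Hill fit.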
gsp agonist: qHTS for Agonist of gsp, the Etiologic Mutation Responsible for Fibrous Dysplasia/McCune-Albright Syndrome: qHTS. gsp mutant cells, cAMP HTRF, 30 min. Potency, µM (series often up to 76.9 µM), without a hit: top-dose activation (cAMP increase), usual class: activators. 340,000 compounds, 0.13% hits; active = well fitted activation curve with a large enough effect; inconclusive = small, poorly fitted or top-dose-only effect, or another doubt; inactive = no such curve, though single readings can be large or run the other way; cell line not stated here;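 also: phosphodiesterase inhibitor Ro 20-1724 added with compounds to block cAMP breakdown; potency is read from the fitted curve at half-maximal effect; nearly all actives have a fitted effect of over 60% in size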
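Cells stably selected in G418 were plated at 2000/well, grown 16-24 hr, then given compounds in DMSO with the PDE inhibitor […] (300 uM solution added) for 30 min at 37C; cAMP was read by HTRF.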
Numbers without * were called inactive; i = inactive; ? = inconclusive; . = not tested or not shown; + = active, no number; [ ] = remark or other dose.

SMILES	gsp antag	Akt phos inh	RXFP1 antag	RXFP1 agonist	gsp agonist
S=c1[nH]c2nc(Cl)c(Cl)nc2[nH]1	.	i	2.5	.	12.6µM*
Oc1ccc(O)c(Cc2nc3ccccc3s2)c1	2.9%	i	-77.3*	-2.9%	-22.7%
O=C(Nc1ncc(Cc2ccccc2Cl)s1)C1=NCCN1	-12.7%	i	-9.6	0.9%	-22.7%
NNC(=S)Nc1cccc(-c2n[nH]c(=S)o2)c1	1.2%	i	-8.5	?	10µM*
Cc1csc(SCC(=O)Nc2nc3ccccc3s2)n1	11.1%[15.4 µM]	-114.8%*	-12.9	-2.6%	-5.8%
COc1cc(OC)c(NC(=O)c2c(N3CCCC3=O)c3cc(C)ccc3n2C)cc1Cl	.	.	-4.5	?	.
Cc1c(F)cc2c(=O)c(C(=O)O)cn3c2c1CCC3C (stereo not given)	.	.	-7.4	.	.
CCOc1ccc(S(=O)(=O)Nc2cc(SCC(=O)O)c(O)c3ccccc23)cc1	5.1%	i	-29.5	0.4%	-17.2%
NNC(=O)CSc1nc(-c2ccccc2)nc2c1CCCC2	-5.9%	i	-69.1*	-0.2%	12.0%
COc1ccc(NC2=NCC(=O)N2Cc2cccs2)cc1	-7.5%	.	-9.3	1.2%	8.9%
Cc1cccc(NC(=O)C2CCN(S(=O)(=O)c3c(C)c(C)cc(C)c3C)CC2)n1	-7.1%	i	-78.8*	-1.9%	33.6%
Cn1cc(/C=C2\SC(=O)N(c3ccc(O)cc3)C2=O)c2ccccc21	31.6µM*	i	-14.0	-2.0%	0.1%
CCCN(CCC)CCCNC(=O)c1nn(C)c2c1CS(=O)(=O)c1ccccc1-2	.	.	-3.4	-5.2%	.
Cc1cc(NC(=O)CSc2ccc3nnc(-c4cccs4)n3n2)no1	13.3%	i	.	18.0%	11.2µM*
O=C(Nc1cccc(Cl)c1)Nc1cc(S(=O)(=O)N2CCCCC2)ccc1Cl	25.1µM*	i	-16.3	0.1%	12.7%
Cc1cccc(CCNC(=O)C2CCC(CNS(=O)(=O)c3c(C)cc(C)cc3C)CC2)c1 (stereo not given)	.	.	-26.5	-0.7%	.
O=C1NC(c2ccccc2Cl)Nc2ccccc21 (stereo not given)	0.9%	-111.2%*	-9.7	3.6%	16.2%
O=C(CSC1=NCCS1)Nc1ccc(F)cc1	8.91µM*	i	13.9	-0.1%	1.1%
CN1C(=O)c2ccc(NC(=O)c3cccc4ccccc34)cc2C1=O	-3.7%	i	6.1	5.3%	22.7%
CCOc1ccc(NC(=O)c2cc3cc(C)ccc3n2C)cc1	.	.	-1.8	0.3%	.
Cc1nn2cc(-c3ccc(OC(C)C)cc3)nc2s1	.	.	-14.3	-4.9%	.
CC(=O)c1nc(N2C(=O)CC(Cc3ccccc3)C2=O)sc1C (stereo not given)	9.9%	i	5.3	10.2%	15.8µM*
COc1ccc(Nc2nc3cc(Cl)c(Cl)cc3n3cnnc23)cc1Cl	.	.	-2.8	11.8%	.
CCN(CC)CCN	.	.	-19.2	.	.
CCOc1ccc(OCCn2c(=S)[nH]c3ccccc32)cc1	-2.6%	i	-63.2*	2.3%	-62.0%
SMILES	gsp antag	Akt phos inh	RXFP1 antag	RXFP1 agonist	gsp agonist
Cc1ccc(/C=N/NC(=O)c2nnn(-c3nonc3N)c2-c2ccc3c(c2)OCO3)s1	39.8µM*	i	-19.8	-1.4%	37.1%
O=C(NCCc1ccccc1)c1ccc2c(=O)[nH]c3c(C(=O)NCC4CCCO4)sc(=S)n3c2c1 (stereo not given)	?	i	-5.6	-2.2%	-9.2%[15.4 µM]
O=C(CCCCCn1c(=S)[nH]c2ccccc2c1=O)NCc1ccc2c(c1)OCO2	9.5%	?	-62.1*	-3.7%	-14.8%
S=c1nc[nH]c2c1[nH]c1ccc(Cl)cc12	9.7%	i	-35.9	3.16µM*	?
O=c1c2[nH]c3ccc(Cl)cc3c2ncn1CCN1CCCCC1	3.2%	i	-13.9	1.2%	-4.1%
COc1ccc(C(c2c(C)[nH]n(C(N)=S)c2=O)C(C#N)C#N)cc1 (stereo not given)	7.0%	i	8.1	-0.2%	-28.7%
O=c1[nH]nc(CNc2cccc(C(F)(F)F)c2)c2ccccc12	-6.2%	i	-1.6	-0.7%	-8.3%
COc1ccc(OC)c(CNS(=O)(=O)c2c(C(=O)N3CCCCCC3)c(C)n(C)c2C)c1	.	.	-8.7	4.7%	.
OCC1OC(n2nnc3ccccc32)C(O)C(O)C1O (stereo not given)	-1.9%	-92.2%*	-12.1	0.3%	3.5%
COc1cccc(N2CCN(c3c(C#N)c(C(F)(F)F)nn3C)CC2)c1	4.1%	i	-15.8	-1.6%	-27.1%
CCOC(=O)/C(=N\Nc1cc(Cl)ccc1Cl)N1CC(C)OC(C)C1 (stereo not given)	1.6%	i	-11.2	0.1%	?
O=C(Cc1cccs1)NCc1cccnc1	-1.0%	-93.2%*	-0.4	1.3%	-1.4%
O=C(Nc1ccc(-c2nc3ccccc3s2)cc1)C1=COCCO1	-6.3%	i	7.4	1.3%	-9.6%
Cc1cc(C)c(S(=O)(=O)Nc2ccc(-c3ccc(N4CCCCCC4)nn3)cc2)c(C)c1	.	.	-24.5	-0.7%	.
Cc1cn(C)c(CC(=O)NCc2ccccc2Cl)c1C(=O)O	.	.	-3.6	-1.4%	.
CC(C)Cc1ccc(C(C)/C=C2/CCC(CN3CCCCC3)C2=O)cc1 (stereo not given)	6.8%	i	-20.7	.	18.6%
O=C1/C(=C\c2ccccn2)SC(=S)N1c1ccc(S(=O)(=O)Nc2nccs2)cc1	39.8µM*	i	-80.7*	0.3%	0.2%[15.4 µM]
COC(=O)c1sccc1S(=O)(=O)N(CC(=O)Nc1cccc(C)c1C)c1ccc(C)c(C)c1	.	.	0.5	-1.0%	.
Cc1ccc(C(C2C(=O)CC(C)(C)CC2=O)C2C(=O)CC(C)(C)CC2=O)s1	-12.8%	i	-67.6*	-2.1%	-28.6%
CCOc1ccccc1NC(=O)Nc1nnc(N2CCCC(C)C2)s1 (stereo not given)	.	.	-1.5	-2.7%	.
Cc1ccccc1N(C(=O)c1snc(C(N)=O)c1N)C(C(=O)NCC1CCCO1)c1ccc(F)cc1 (stereo not given)	-15.3%	i	-90.3*	0.7%	9.5%[15.4 µM]
S=c1[nH]nc(SCc2ccccc2)c2[nH]cnc12	?	i	58.8	.	14.1µM*
Cc1cc2nc3c(nc2cc1C)C1(C(=O)N(C)C)CCC3(C)C1(C)C (stereo not given)	14.8%	-110.3%*	-2.3	3.2%	?
COc1cc(C2NC(=O)NC(C)=C2C(=O)Nc2cc(C)cc(C)c2)ccc1O (stereo not given)	.	.	.	-0.1%	.
O=C(c1cc(-c2ccncc2)nc2ccc(Br)cc12)N1CCN(Cc2ccc3c(c2)OCO3)CC1	28.2µM*	i	-13.1	0.2%	18.7%[15.4 µM]
